For some assays here: Entries with a potency or affinity are not part of this list. The source made the active and inactive calls. How the calls were made is not given here.
The compounds below were run against Plasmodium falciparum protein kinase 6 (PK6, PF3D7_1337100) (UniProt Q8IDW1) (assay: PfPK6 kinase inhibitors, biochemical, TCAMS library (AID 1159586)). Conditions: recombinant PfPK6, Kinase-Glo ATP depletion luminescence.
Sequence of Plasmodium falciparum protein kinase 6 (PK6, PF3D7_1337100) (Q8IDW1 1-305): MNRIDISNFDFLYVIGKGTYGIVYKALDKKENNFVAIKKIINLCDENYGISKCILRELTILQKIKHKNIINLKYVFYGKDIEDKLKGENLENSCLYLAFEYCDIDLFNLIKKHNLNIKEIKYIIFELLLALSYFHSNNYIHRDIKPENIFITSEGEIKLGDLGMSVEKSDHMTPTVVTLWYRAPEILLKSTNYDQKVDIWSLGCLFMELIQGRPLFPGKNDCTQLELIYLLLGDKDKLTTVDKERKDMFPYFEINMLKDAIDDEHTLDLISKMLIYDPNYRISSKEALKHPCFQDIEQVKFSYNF

Row | SMILES | outcome
1 | CN1CCN(Cc2cccc(-c3ccc4c(Nc5cc(O)c(Cl)cc5F)ccnc4c3)c2)CC1 | inactive
2 | CC(=O)Nc1cccc(Nc2nccc(Nc3ccc(Oc4ccccc4)cc3)n2)c1 | inactive
3 | COc1cccc(Nc2nccc(-c3c(-c4cccc(NC(=O)c5c(F)cccc5F)c4)nn4ccccc34)n2)c1 | inactive
4 | O=C(Nc1cccc(-c2nn3ccccc3c2-c2ccnc(Nc3ccc(-c4ccn[nH]4)cc3)n2)c1)c1c(F)cccc1F | inactive
5 | Oc1cc(-c2nc(-c3ccccc3)[nH]c2-c2ccncc2)ccc1Cl | inactive
6 | COc1ccc(-c2cnn3ccc(Nc4cc(OC)c(OC)c(OC)c4)nc23)cc1OC | inactive
7 | O=C(NCCN1CCCCC1)c1cccc(Nc2nccc(Nc3ccc(Oc4ccccc4)cc3)n2)c1 | inactive
8 | O=c1[nH]ccc2nc(N[C@@H]3CCNC3)nc(Nc3ccc4c(c3)S(=O)(=O)CC4)c12 | inactive
9 | Cc1ccc(O)cc1Nc1ccnc2cc(-c3cccc(CNCCS(C)(=O)=O)c3)ccc12 | inactive
10 | Fc1cc(Cl)ccc1Nc1ccnc2cc(-c3ccc(CNCCN4CCOCC4)o3)ccc12 | inactive

The compounds below were run against Protein kinase 7 (PK7), Plasmodium falciparum 3D7 (PF3D7_0213400) (UniProt Q7YTF7) (assay: inhibition of Plasmodium PK7 catalytic activity – biochemical, TCAMS antimalarial set, Kinase-Glo luminescence (AID 1159587)). Conditions: recombinant PfPK7, Kinase-Glo ATP depletion luminescence.
Sequence of Protein kinase 7 (PK7), Plasmodium falciparum 3D7 (PF3D7_0213400) (Q7YTF7 1-343): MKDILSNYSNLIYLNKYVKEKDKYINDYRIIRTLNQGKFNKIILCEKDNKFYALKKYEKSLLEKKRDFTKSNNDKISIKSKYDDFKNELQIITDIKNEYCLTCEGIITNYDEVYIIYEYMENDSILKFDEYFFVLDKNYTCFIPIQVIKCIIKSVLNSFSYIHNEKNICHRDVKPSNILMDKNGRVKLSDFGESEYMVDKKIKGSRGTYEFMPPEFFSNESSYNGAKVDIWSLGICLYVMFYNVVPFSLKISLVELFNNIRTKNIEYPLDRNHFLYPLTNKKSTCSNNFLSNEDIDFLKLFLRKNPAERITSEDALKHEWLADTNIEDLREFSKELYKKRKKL

Row | SMILES | outcome
11 | CN1CCN(Cc2cccc(-c3ccc4c(Nc5cc(O)c(Cl)cc5F)ccnc4c3)c2)CC1 | inactive
12 | COc1c(CN2CCOCC2)cccc1-c1cc2c(-c3ccc(C(=O)O)c(C(C)C)c3)ccnc2[nH]1 | inactive
13 | CC(=O)Nc1cccc(Nc2nccc(Nc3ccc(Oc4ccccc4)cc3)n2)c1 | inactive
14 | C#CCNC(=O)c1ccc(-c2ccnc(Nc3cccc(CCCN4CCOCC4)c3)n2)s1 | inactive
15 | CN(c1ccc2c(c1)nc(NCc1ccccc1)n2C)c1ccnc(Nc2ccc(CS(C)(=O)=O)cc2)n1 | inactive
16 | CN(C)CC(O)COc1ccc(Nc2ncc([N+](=O)[O-])c(Nc3ccccc3O)n2)cc1 (stereo not given) | inactive
17 | N=C(N)c1ccc(Nc2nc(Nc3ccc(-c4ccccc4)cc3)ncc2[N+](=O)[O-])cc1 | inactive
18 | CC(=O)c1ccc(NC(=O)Nc2ccc(N(C)c3ccnc(Nc4cccc(CS(C)(=O)=O)c4)n3)cc2)cc1 | inactive
19 | N#Cc1cnc(Nc2ccc(Oc3ccccc3)cc2)nc1Nc1cccc(S(N)(=O)=O)c1 | inactive
20 | Cc1ccc(Nc2nc3cc(Nc4ccnc(Nc5cccc(CS(C)(=O)=O)c5)n4)ccc3o2)cc1 | inactive
21 | O=C(O)c1cccnc1Sc1ccc(Cl)cc1 | inactive
22 | CC(=O)Nc1nc(C)c(-c2csc(Nc3ccc(Cl)cc3)n2)s1 | inactive
23 | COc1cccc(Nc2nccc(-c3c(-c4cccc(NC(=O)c5c(F)cccc5F)c4)nn4ccccc34)n2)c1 | inactive
24 | CN(c1ccc(NC(=O)Nc2cc(C(F)(F)F)ccc2F)cc1)c1ccnc(NCCN2CCOCC2)n1 | inactive
25 | COc1cccc(-n2ncc3c(N/N=C/c4ccc(CN(C)CCN(C)C)cc4)ncnc32)c1 | inactive
26 | Nc1ncc(-c2cccc(F)c2)cc1-c1nc2ccc(F)cc2[nH]1 | inactive
27 | CS(=O)(=O)Cc1cccc(Nc2ncc(Cl)c(Nc3cccnc3C(N)=O)n2)c1 | inactive
28 | COc1c(CN2CCCC2)cccc1-c1cc2c(-c3ccc(C(=O)O)c(C(C)C)c3)ccnc2[nH]1 | inactive
29 | CN(c1ccc(NC(=O)Nc2cccc(Cl)c2)cc1)c1ccnc(N)n1 | inactive
30 | CC(=O)Nc1ccc(Nc2ncc([N+](=O)[O-])c(Nc3ccccc3C(N)=O)n2)cc1 | inactive

Row | SMILES | outcome
31 | O=C(Nc1cccc(-c2nn3ccccc3c2-c2ccnc(Nc3ccc(-c4ccn[nH]4)cc3)n2)c1)c1c(F)cccc1F | inactive
32 | CN(c1ccc2c(c1)nc(NCc1ccc(F)cc1)n2C)c1ccnc(Nc2ccc(CS(C)(=O)=O)cc2)n1 | inactive
33 | CCN(CC)CCCNc1nccc(N(C)c2ccc(NC(=O)Nc3cc(C(F)(F)F)ccc3F)cc2)n1 | inactive
34 | NS(=O)(=O)c1cccc(Nc2nccc(-c3cnn4ncccc34)n2)c1 | inactive
35 | CN1CCC(NC(=O)c2cccc(Nc3cc(Nc4cccc(Br)c4)ncn3)c2)CC1 | inactive
36 | CCN(CC)CCNC(=O)c1ccc(Nc2ncc([N+](=O)[O-])c(Nc3ccccc3OC)n2)cc1 | inactive
37 | O=C(Cc1ccc(Nc2nccc(Nc3cccc4[nH]ncc34)n2)cc1)Nc1ccc(C(F)(F)F)cc1 | inactive
38 | Cc1ccc(S(=O)(=O)Nc2ccc(Nc3nccc(Nc4cccc5[nH]ncc45)n3)cc2)cc1 | inactive
39 | Oc1cc(-c2nc(-c3ccccc3)[nH]c2-c2ccncc2)ccc1Cl | inactive
40 | CN(c1ccc(NC(=O)Nc2cc(C(C)(C)C)on2)cc1)c1ccnc(NCCN2CCOCC2)n1 | inactive
41 | COc1ccc(-c2cnn3ccc(Nc4cc(OC)c(OC)c(OC)c4)nc23)cc1OC | inactive
42 | O=C(NCCN1CCCCC1)c1cccc(Nc2nccc(Nc3ccc(Oc4ccccc4)cc3)n2)c1 | inactive
43 | O=c1[nH]ccc2nc(N[C@@H]3CCNC3)nc(Nc3ccc4c(c3)S(=O)(=O)CC4)c12 | inactive
44 | Cc1cc(Nc2nc(Nc3cccc(Cl)c3)nc3ccccc23)n[nH]1 | inactive
45 | C(=N\Nc1nccc2sc(-c3ccccc3)cc12)/c1cccnc1 | inactive
46 | Cn1nc(-c2ccc(NC(=O)Nc3ccc4ccccc4c3)c(F)c2)c2cnc(NCCN3CCOCC3)nc21 | inactive
47 | Cn1cnc2c(Nc3ccncc3)nc(-c3ccc4c(c3)OCO4)nc21 | inactive
48 | Cc1ccc(O)cc1Nc1ccnc2cc(-c3cccc(CNCCS(C)(=O)=O)c3)ccc12 | inactive
49 | Fc1cc(Cl)ccc1Nc1ccnc2cc(-c3ccc(CNCCN4CCOCC4)o3)ccc12 | inactive
50 | N=C(N)c1ccc(Nc2nccc(Nc3nc(-c4ccccc4)cs3)n2)cc1 | inactive

Reference: PubChem BioAssay
